# Test results from PubChem BioAssay (Tox21).
# Results filed as inconclusive are left out. Entries that show only a call come without a potency. Active and inactive are the calls of the source. The call rests on the fitted dose curve; in most records, active means well fitted curve in the direction sought with a large enough effect in the repeat runs; inconclusive means weak or mixed curves; inactive means no such curve, though single readings can be large; an effect the other way counts as inactive or inconclusive.
# Experiment: qHTS RealTime-Glo MT Cell Viability Assay in HepG2 cells - 40 hour (AID 1224870); further: nearly all actives have a fitted effect of over 50% in size
# Conditions: RealTime-Glo luminescence; series mostly up to 76.8 µM
# How it was run: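 HepG2 cells mixed with RealTime-Glo MT reagents (NanoLuc plus cell-permeant prosubstrate) were seeded at 600 cells/well, incubated 5 h at 37 C/5% CO2, then pinned with compounds in DMSO; nonlytic luminescence tracked viability during 40 h treatment.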
# Potency means the concentration at half of the fitted maximal effect.
row,SMILES,Potency
1,CC(C)C(OC(=O)c1ccccc1)C(C)(C)COC(=O)c1ccccc1 (centres undefined),inactive
2,CCCCN(CCCC)C(=S)SSC(=S)N(CCCC)CCCC,inactive
3,Fc1ccccc1[C@@H](F)COC1CCC(Nc2ncnc3[nH]ncc23)CC1 (some centres undefined),inactive
4,CC1=CC(O)CC(C)(C)C1 (centres undefined),inactive
5,O=c1[nH]c2ccc(S(=O)CCN3CCC(Cc4ccc(F)cc4)CC3)cc2o1 (centres undefined),inactive
6,CCOC(=O)N1CCC(n2c(=O)[nH]c3cc(Cl)ccc32)CC1,inactive
7,NC(=O)N(O)[C@@H]1C=C[C@H](Oc2cccc(Oc3ccc(F)cc3)c2)C1,inactive
8,CCCCC(CC)C(=O)OCCOCCOCCOCCOC(=O)C(CC)CCCC (centres undefined),inactive
9,O=[N+]([O-])c1cccc(S(=O)(=O)NCCNS(=O)(=O)c2cccc([N+](=O)[O-])c2)c1,inactive
10,CCCCC1C(=O)N(c2ccccc2)N(c2ccc(O)cc2)C1=O (centres undefined),23.9 µM (active)
11,C(=C\c1ccccc1)/CN1CCN(C(c2ccccc2)c2ccccc2)CC1,inactive
12,COc1cc2ncnc(Nc3ccc(F)c(Cl)c3)c2cc1OCCCN1CCOCC1,26.8 µM (active)
13,CC1CC(=O)NN=C1c1ccc(NCC(C)(C)NCC(O)COc2cc(Cl)ccc2C#N)cc1 (centres undefined),inactive
14,O=C(N[C@@H](c1ccccc1)[C@@H]1CCCCN1)c1cccc(C(F)(F)F)c1Cl,43.6 µM (active)
15,O=C(CCC1CCN(Cc2ccccc2)CC1)c1ccc2c(c1)NCCCC2,inactive
16,CCCCCCCCCCCC[N+](C)(C)CCCS(=O)(=O)[O-],inactive
17,C/C=C/C=C/CCCCCCCO,inactive
18,CCOC(=O)CC(=O)C(=O)OCC,inactive
19,O=C1NCCN1,inactive
20,Nc1nccs1,inactive
21,Cc1ccc(Nc2nccc(N(C)c3ccc4c(C)n(C)nc4c3)n2)cc1S(N)(=O)=O,inactive
22,CCCCC(=O)O[C@]1(C(=O)CO)[C@@H](C)C[C@H]2[C@@H]3CCC4=CC(=O)C=C[C@]4(C)[C@@]3(F)[C@@H](O)C[C@@]21C,inactive
23,CC(=O)[C@H]1CC[C@H]2[C@@H]3C[C@H](C)C4=CC(=O)CC[C@]4(C)[C@H]3[C@@H](O)C[C@]12C,inactive
24,CC(=O)Oc1ccc2c(c1)CC[C@@H]1[C@@H]2CC[C@]2(C)[C@@H](O)CC[C@@H]12,inactive
25,CC(=O)OCC(=O)[C@H]1CC[C@H]2[C@@H]3CCC4=CC(=O)CC[C@]4(C)[C@H]3CC[C@]12C,inactive
26,CCCCCCCCCCCC[N+](C)(C)CC(=O)[O-],inactive
27,O=C(c1ccc(O)cc1)c1ccc(Cl)cc1,inactive

# Experiment: A CellTox Green Cytotoxicity Assay to monitor cytotoxicity in HEK293 cells - 40 hour (AID 1224871); further: nearly all actives have a fitted effect of over 45% in size
# Conditions: CellTox Green fluorescence; series mostly up to 76.8 µM
# How it was run: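 Homogeneous no-lysis format: HEK293 cell suspension mixed with CellTox Green reagent, seeded, incubated 5 h at 37 C/5% CO2, then dosed by pintool with compound in DMSO.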
row,SMILES,Potency
1,C=CC(=O)NCOCC(C)C,inactive
2,CC(C)C(OC(=O)c1ccccc1)C(C)(C)COC(=O)c1ccccc1 (centres undefined),inactive
3,C=CCNc1nc(NCC=C)nc(N2CCN(C(c3ccc(F)cc3)c3ccc(F)cc3)CC2)n1,inactive
4,O=c1[nH]c2ccc(S(=O)CCN3CCC(Cc4ccc(F)cc4)CC3)cc2o1 (centres undefined),inactive
5,CCOC(=O)N1CCC(n2c(=O)[nH]c3cc(Cl)ccc32)CC1,inactive
6,NC(=O)N(O)[C@@H]1C=C[C@H](Oc2cccc(Oc3ccc(F)cc3)c2)C1,43.6 µM (active)
7,CCCCC(CC)C(=O)OCCOCCOCCOCCOC(=O)C(CC)CCCC (centres undefined),inactive
8,CC(C)(C)C(=O)O,inactive
9,C(=C\c1ccccc1)/CN1CCN(C(c2ccccc2)c2ccccc2)CC1,inactive
10,CC1CC(=O)NN=C1c1ccc(NCC(C)(C)NCC(O)COc2cc(Cl)ccc2C#N)cc1 (centres undefined),inactive
11,CC(CCc1ccc2c(c1)OCO2)NN (centres undefined),inactive
12,CCCCCCCCCOC(C)=O,inactive
13,CCCCCCOC(=O)C(C)C,inactive
14,CCCOC(=O)c1ccc(C(=O)OCCC)nc1,inactive
15,CO/N=C1\CN(c2nc3c(cc2F)c(=O)c(C(=O)O)cn3C2CC2)CC1CN (centres undefined),inactive
16,O=S1OCCO1,inactive
17,CC1CC(O)CC(C)(C)C1 (centres undefined),inactive
18,CCCCC(=O)O[C@]1(C(=O)CO)[C@@H](C)C[C@H]2[C@@H]3CCC4=CC(=O)C=C[C@]4(C)[C@@]3(F)[C@@H](O)C[C@@]21C,54.9 µM (active)
19,CC(=O)[C@H]1CC[C@H]2[C@@H]3C[C@H](C)C4=CC(=O)CC[C@]4(C)[C@H]3[C@@H](O)C[C@]12C,inactive
20,CNC(=O)N(c1ccccc1)c1ccccc1,inactive
21,CCCC1C(CC)=CC(CC)=CN1c1ccccc1 (centres undefined),inactive
22,C1COCO1,inactive

# Experiment: qHTS RealTime-Glo MT Cell Viability Assay in HEK293 cells - 16 hour (AID 1224872); further: nearly all actives have a fitted effect of over 50% in size
# Conditions: RealTime-Glo luminescence; series mostly up to 76.8 µM
# How it was run: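 Luminescence generated by NanoLuc from substrate produced by living HEK293 cells served as the viability signal. Each value reflects the reading at its stated time point during continuous 40 h compound exposure at 37 C.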
row,SMILES,Potency
1,C=CC(=O)NCOCC(C)C,inactive
2,C=CCNc1nc(NCC=C)nc(N2CCN(C(c3ccc(F)cc3)c3ccc(F)cc3)CC2)n1,inactive
3,CCCCN(CCCC)C(=S)SSC(=S)N(CCCC)CCCC,48.5 µM (active)
4,CC1=CC(O)CC(C)(C)C1 (centres undefined),inactive
5,O=[N+]([O-])c1cccc(S(=O)(=O)NCCNS(=O)(=O)c2cccc([N+](=O)[O-])c2)c1,inactive
6,CC(C)(C)C(=O)O,inactive
7,COc1cc2ncnc(Nc3ccc(F)c(Cl)c3)c2cc1OCCCN1CCOCC1,9.52 µM (active)
8,CC(CCc1ccc2c(c1)OCO2)NN (centres undefined),inactive
9,CCCCCCCCCOC(C)=O,inactive
10,O=C(CCC1CCN(Cc2ccccc2)CC1)c1ccc2c(c1)NCCCC2,9.52 µM (active)
11,CCCCCCOC(=O)C(C)C,inactive
12,CCCOC(=O)c1ccc(C(=O)OCCC)nc1,inactive
13,CO/N=C1\CN(c2nc3c(cc2F)c(=O)c(C(=O)O)cn3C2CC2)CC1CN (centres undefined),inactive
14,CCCCCCCCCCCC[N+](C)(C)CCCS(=O)(=O)[O-],inactive
15,C/C=C/C=C/CCCCCCCO,inactive
16,O=C1NCCN1,inactive
17,Nc1nccs1,inactive
18,Cc1ccc(Nc2nccc(N(C)c3ccc4c(C)n(C)nc4c3)n2)cc1S(N)(=O)=O,1.9 µM (active)
19,O=S1OCCO1,inactive
20,CC1CC(O)CC(C)(C)C1 (centres undefined),inactive
21,CNC(=O)N(c1ccccc1)c1ccccc1,inactive
22,CCCCCCCCCCCC[N+](C)(C)CC(=O)[O-],inactive
23,CCCC1C(CC)=CC(CC)=CN1c1ccccc1 (centres undefined),15.5 µM (active)
24,C1COCO1,inactive
25,O=C(c1ccc(O)cc1)c1ccc(Cl)cc1,25.1 µM (active)
